# About 14,000 (4.5%) of roughly 310,000 compounds showed an effect of 50% or more. Effects have a minus sign here. For the sample, strong results were picked, then their nearest neighbours and some compounds at random.
# Molecular target: human ether-à-go-go-related gene (hERG) potassium channel (human, UniProt Q12809)
# Test: primary screen, population patch clamp on CHO cells stably expressing hERG; higher = less effect of the substance
# 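Also: peak tail current of the secondary pulse compared with the same well before compound.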
# Chain of human ether-à-go-go-related gene (hERG) potassium channel (Q12809 whole entry, looked up): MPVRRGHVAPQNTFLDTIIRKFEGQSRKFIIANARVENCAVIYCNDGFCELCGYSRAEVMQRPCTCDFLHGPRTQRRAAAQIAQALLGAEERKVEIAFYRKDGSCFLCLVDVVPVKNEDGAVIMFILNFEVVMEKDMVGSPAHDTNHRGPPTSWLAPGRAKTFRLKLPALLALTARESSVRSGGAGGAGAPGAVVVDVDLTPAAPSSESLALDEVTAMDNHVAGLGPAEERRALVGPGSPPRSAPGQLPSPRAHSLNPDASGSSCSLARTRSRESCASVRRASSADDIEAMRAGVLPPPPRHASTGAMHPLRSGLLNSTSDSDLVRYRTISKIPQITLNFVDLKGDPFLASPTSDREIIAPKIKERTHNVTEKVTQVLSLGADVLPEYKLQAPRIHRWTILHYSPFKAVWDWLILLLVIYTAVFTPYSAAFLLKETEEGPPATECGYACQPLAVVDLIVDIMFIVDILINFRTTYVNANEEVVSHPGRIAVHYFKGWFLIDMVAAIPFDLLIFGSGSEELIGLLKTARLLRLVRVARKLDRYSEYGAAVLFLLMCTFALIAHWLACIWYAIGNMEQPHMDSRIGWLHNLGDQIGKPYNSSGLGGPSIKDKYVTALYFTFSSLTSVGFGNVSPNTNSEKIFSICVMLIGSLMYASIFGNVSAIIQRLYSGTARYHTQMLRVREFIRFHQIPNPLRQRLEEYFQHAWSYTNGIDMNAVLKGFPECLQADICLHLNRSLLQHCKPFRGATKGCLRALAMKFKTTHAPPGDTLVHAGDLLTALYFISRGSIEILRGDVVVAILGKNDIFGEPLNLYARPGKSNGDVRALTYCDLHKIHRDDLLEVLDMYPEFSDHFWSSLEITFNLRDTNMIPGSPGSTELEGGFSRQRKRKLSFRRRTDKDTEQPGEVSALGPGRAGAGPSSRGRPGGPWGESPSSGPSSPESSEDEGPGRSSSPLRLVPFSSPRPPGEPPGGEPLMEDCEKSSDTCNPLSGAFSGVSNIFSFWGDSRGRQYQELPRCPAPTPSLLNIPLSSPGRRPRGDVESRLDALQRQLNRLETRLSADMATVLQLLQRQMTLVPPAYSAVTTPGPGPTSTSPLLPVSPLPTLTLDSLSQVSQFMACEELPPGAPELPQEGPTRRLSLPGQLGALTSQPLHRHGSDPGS
row,Structure (SMILES),"hERG current change (%, negative = inhibition) at 10uM [%]"
1,Cc1ccc(SCCOCCN2CCc3ccccc3C2)cc1,-60.5
2,O=C1CC(N2CCOCC2)=NN1c1ccc([N+](=O)[O-])cc1,-8.54
3,CC(C)N1CCc2c(sc(NC(=O)Cc3ccccc3)c2C#N)C1.Cl,-16
4,Cl.OC(CN1CCNCC1)Cn1c2ccccc2c2ccccc21 (stereo not shown),-6.23
5,COCCn1cc(C(=O)c2cc(Br)ccc2O)cc(C#N)c1=O,2.45
6,Cc1noc(C)c1S(=O)(=O)N1CCN(c2ccccc2)CC1,-5.33
7,O=C(CNC(=S)N(Cc1ccccc1F)C1CCCCC1)NC1CC1,-4.74
8,COCCNC(=O)Cn1nc(-c2ccc(C)cc2)ccc1=O,8.83
9,O=C(CN1CCN(Cc2ccc(F)cc2)CC1)Nc1ccccc1F,-35.2
10,COc1ccccc1-n1cnnc1SCc1csc(-c2ccccc2)n1,-20.9
11,O=C(O)c1ccccc1C(=O)Nc1ccc(S(=O)(=O)N2CCCC2)cc1,22.3
12,Cl.O=c1[nH]c2ccccc2n1CCCN1CCCCC1,16.5
13,COc1ccc(-n2cc(CN(C)C3CCOCC3)c(-c3cccc(F)c3)n2)cc1,-29.1
14,CC1(C)Cc2c(cnn2-c2ccc(F)cc2)C(NC(=O)C2CCC2)C1 (stereo not shown),-79.2
15,O=C(NCCC1=CCCCC1)C1CCN(S(=O)(=O)c2cccs2)CC1,-29.2
16,CC1(c2nnc(-c3ccncc3)o2)CC(c2c(Cl)cccc2Cl)=NO1 (stereo not shown),-69.8
17,COc1cc(/C=N/n2cnnc2)ccc1OCc1ccccc1,6.55
18,CC(C)Cc1nnc(NC(=O)C23CC4CC(CC(C4)C2)C3)s1,5.58
19,N=c1c(C(=O)NC2CCCCC2)cc2c(=O)n3ccccc3nc2n1CC1CCCO1 (stereo not shown),-74.9
20,C/C(=N\NC(=S)Nc1cccc(C)c1)c1ccco1,-6.35
21,OC(CN1CCN(c2ccccc2Cl)CC1)c1ccccc1 (stereo not shown),-42.3
22,O=C(CCCSc1nc2ccccc2[nH]1)NCc1ccccc1Cl,-19.3
23,CCCN1C(=O)C(O)(CC(=O)c2ccc3c(c2)OCCO3)c2ccccc21 (stereo not shown),7.24
24,Cc1ccc(C2CC(=O)C=C(O)C2)cc1 (stereo not shown),3.29

row,Structure (SMILES),"hERG current change (%, negative = inhibition) at 10uM [%]"
1,CCCCc1nnc(NC(=O)C23CC4CC(CC(NC(C)=O)(C4)C2)C3)s1,-1.81
2,Cc1cc(C)c(OCC(O)CN2CCN(C(=O)c3ccccc3)CC2)c(C)c1.O=C(O)C(=O)O (stereo not shown),-46.4
3,CCCCc1cc(O)c(CCCC)c(O)c1,-34.1
4,Cc1c(NC(=O)/C=C/c2cn(-c3ccccc3)nc2-c2ccc(F)cc2)c(=O)n(-c2ccccc2)n1C,7.47
5,O=C(COc1ccccc1)Nc1nc(-c2cccs2)cs1,5.72
6,N=c1c2c3c(sc2ncn1CCCN1CCOCC1)CCCCC3,-51.2
7,O=C(OCC(=O)N1CCN(C(=O)c2ccco2)CC1)c1ccccc1C(=O)c1ccccc1,-34
8,O=C(NCCCN1CCCCC1)C1(S(=O)(=O)c2ccc(Cl)cc2)CC1,-32.3
9,CCOC(=O)C1=C(C)N=c2s/c(=C\c3cccc(OCC(=O)O)c3)c(=O)n2C1c1ccccc1OC (stereo not shown),28.7
10,COC(=O)c1ccc(CN2CCC(Oc3cccc(C(=O)N4CCCC4)c3)CC2)cc1,-50.8
11,O=C(c1ccc([N+](=O)[O-])s1)N1CCN(c2ccc(C(F)(F)F)cn2)CC1,-67.5
12,O=C1CC(c2cc(-c3ccccc3)no2)C1,-9.96
13,CCCCCCCSc1cc(OC)c(CCNC)cc1OC.O=C(O)/C=C\C(=O)O,-41.3
14,COc1cccc(NC(=O)c2ccc(OC(F)(F)F)cc2)c1,1.07
15,N#CC1=C(Nc2ccccc2)SC=C(c2ccc(Cl)c(Cl)c2)N=C1N1CCOCC1,-50.9
16,COc1ccc(C(C)(C)C)cc1NC(=O)C1C2C=CC(C2)C1C(=O)O (stereo not shown),12.5
17,Cc1ccc(Cn2c(=N)n(CC(O)COc3ccccc3)c3ccccc32)cc1.Cl (stereo not shown),-68.9
18,COc1cccc(CNC(=O)C2CCCN(c3ncnc4c3nc3n4CCCCC3)C2)c1 (stereo not shown),-55.6
19,Cc1ccc(S(=O)(=O)N(CC(=O)NCC2CCCO2)Cc2cccc(C)c2)cc1 (stereo not shown),-60.5
20,CC(=O)c1cccc(NS(=O)(=O)c2cc3c(cc2C)N(C(C)=O)CCO3)c1,14.3
21,COCc1c(C(=O)NCC2COc3ccccc3O2)oc2ccccc12 (stereo not shown),-30.1
22,CS(=O)(=O)Nc1cccc(C2=NN(C(=O)c3ccccc3)C(c3cccs3)C2)c1 (stereo not shown),-14
23,COc1ccc(Cl)cc1NC(=S)Nc1cccc(C)c1,10.3
24,Cc1ccc(-n2nc(C)c3c(C)c(CCC(=O)NCc4ccccc4)c(C)nc32)cc1,10.5

row,Structure (SMILES),"hERG current change (%, negative = inhibition) at 10uM [%]"
1,COc1ccc(SCCN2CC[C@@H](NC(=O)OCc3ccccc3)CCC2=O)cc1,-54.4
2,COc1ccc(S(=O)(=O)NCC(c2cccnc2)N2CCN(c3ccccc3)CC2)cc1C (stereo not shown),-79.2
3,CC(C)CCN1CCN(Cc2cccc(C(F)(F)F)c2)CC1CCO (stereo not shown),-55.1
4,Cc1ccc(N2CC(C(=O)OCc3ccccc3)CC2=O)cc1 (stereo not shown),-15.6
5,CCn1cc(S(=O)(=O)CC(=O)Nc2ccc3c(c2)OCCO3)c2ccccc21,-13.1
6,C=CCNC(=O)c1onc(CSc2ccc(Cl)cc2)c1C(=O)O,15.2
7,O=[N+]([O-])c1ccc(-c2ccc(/C=N/c3c(-c4ccco4)nc4ccccn34)o2)cc1,8.33
8,O=C(CSc1nc(=O)n(CCCN2CCOCC2)c2c1CCCC2)Nc1ccc(F)cc1F,-22.6
9,Cc1ccn2c(NC(=O)c3ccco3)c(-c3ccccc3)nc2c1,-23.7
10,O=C(COC(=O)c1ccc(S(=O)(=O)C(F)F)cc1)Nc1ccccc1C(=O)NC1CC1,11.5
11,CC(C)(C)NC(=O)COC(=O)c1ccc(Cl)cc1O,18.8
12,CSCCC1NC(=O)N(CC(=O)Nc2c(Cl)cc(Cl)cc2Cl)C1=O (stereo not shown),-2.68
13,Cc1c(C(=O)Nc2ccccc2)cnn1-c1ccccc1,-3.03
14,Cc1cc(C)cc(N2CC(C)Cn3c2nc2c3c(=O)[nH]c(=O)n2C)c1 (stereo not shown),-2.03
15,O=C(O)CCCCCn1c(SCC(=O)c2ccc(O)c(O)c2)nc2ccsc2c1=O,32.2
16,CCc1nc(SCC(=O)N2CCC(C)CC2)c2c(=O)n(C)c(=O)n(C)c2n1,-11.6
17,Cc1cccc(OS(=O)(=O)NC(=O)OCC2CCCN3CCCCC23)c1 (stereo not shown),15.1
18,Oc1ccc(Cl)cc1Nc1nc(NCC2CCCO2)c2ccccc2n1 (stereo not shown),23
19,CCCNC(=O)c1onc(CSc2ccc(Cl)cc2)c1C(=O)NCCOC,-19.7
20,O=C(c1ccccc1)c1cccc(NC(=O)c2ccc(Br)o2)c1,-61.1
21,COc1ccc(C(=O)c2oc3ccccc3c2NC(C)=O)cc1,0.829
22,COCCNC(=O)CSc1ccccc1C(=O)NC1CCCc2ccccc21 (stereo not shown),5.31
23,N#C/C(=C\c1ccc(N2CCCC2)c([N+](=O)[O-])c1)c1nc2ccccc2[nH]1,-35.5
24,CN=C1S/C(=C\c2ccc(Cl)cc2)C(=O)N1C,27

row,Structure (SMILES),"hERG current change (%, negative = inhibition) at 10uM [%]"
1,COCCN(C(=O)c1cccc(N2C(=O)CCC2=O)c1)c1nc(-c2ccc([N+](=O)[O-])cc2)cs1,-50.2
2,O=C(NN=C1CCCC1)c1cccc(O)c1,8.96
3,O=C1/C(=C/N(C(=O)c2ccco2)c2ccc(Br)cc2)Sc2ccccc21,-7.76
4,[2H]C([2H])(CCOS(N)(=O)=O)c1ccccc1,11.1
5,O=C(NC1CCN(Cc2ccccc2)CC1)C1CCN(S(=O)(=O)c2ccccc2)CC1,-28.8
6,C=CCn1cc(C(=O)NCCN(CC)CC)c(=O)c2cc(S(=O)(=O)N3CCCCCC3)ccc21,-71.6
7,Cc1ccc(NC(=O)CN(C)C(=O)c2ccc(-n3cncn3)c([N+](=O)[O-])c2)cc1,-49.2
8,CCOC(=O)c1nn(-c2ccc(Cl)cc2)c(=O)c(C#N)c1C,5.94
9,Cl.O=C(NCCCn1ccnc1)c1ccc(S(=O)(=O)N2CCCCCC2)cc1,-7.07
10,COc1ccccc1CNC(=O)c1cnn2c(C(F)F)cc(C)nc12,-26.4
11,CCC1CCCCN1Cc1ccc(CNS(=O)(=O)c2ccc3c(c2)oc(=O)n3C)o1 (stereo not shown),-19.3
12,CN1CCN(CCCNC(=O)CCC(=O)N2CCOc3ccccc32)CC1,5.46
13,COCC(C)OC(=O)/C(C#N)=C\c1coc2ccc(C)cc2c1=O (stereo not shown),-20.9
14,N#Cc1nc(-c2ccco2)oc1NCCCN1CCOCC1,-54.9
15,Cc1cccc(NC(=O)N2CCN(Cc3ccc(Cl)cc3)CC2)c1,-50.7
16,Cc1[nH+]csc1CCOC(=O)c1ccc([N+](=O)[O-])cc1.[Cl-],-35.4
17,Oc1ccccc1CNc1nccs1,21.3
18,CCOCCCNC(=O)c1ccc2c(c1)ncn2-c1ccccc1OC,-4.39
19,CCN(CC)C(=O)Oc1ccc(Br)cc1C(=O)Nc1ccc(F)c(Cl)c1,2.76
20,CCOC(=O)c1c(C)[nH]c(C)c1S(=O)(=O)N1CCOCC1,13.8
21,O=C(CN1CCN(c2ccc(C(F)(F)F)cn2)CC1)NCc1ccc2c(c1)OCO2,-65.3
22,Cc1noc(C)c1S(=O)(=O)N1CCN(c2ccc(Cl)cc2)CC1,-6.26
